# Data from PubChem BioAssay (NCI).
# The panel holds about 83,000 compounds, 20% with a hit somewhere; the sample as a whole holds those more often.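 A percent growth of 40 corresponds to 60% growth inhibition; 0 means no net growth; -100 means all cells died. Active threshold: below 10.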 A number with no mark means an inactive call. The source made the active and inactive calls.
# Key:
# Test in all cases: NCI-60 one-dose screen, 48 h (100 = growth as untreated, 0 = no growth, -100 = all killed)
# Settings in all cases: 10 µM unless noted
# HCT-15 colon = test system: HCT-15 colon
# HT29 colon = test system: HT29 colon
# SNB-75 CNS = test system: SNB-75 CNS
# SNB-19 CNS = test system: SNB-19 CNS
# U251 CNS = test system: U251 CNS
# PC-3 prostate = test system: PC-3 prostate
# SK-MEL-5 melanoma = test system: SK-MEL-5 melanoma
# UACC-62 melanoma = test system: UACC-62 melanoma
# LOX IMVI melanoma = test system: LOX IMVI melanoma
# SK-MEL-28 melanoma = test system: SK-MEL-28 melanoma
# SK-MEL-2 melanoma = test system: SK-MEL-2 melanoma
# EKVX NSCLC = test system: EKVX NSCLC
# SN12C renal = test system: SN12C renal
# UO-31 renal = test system: UO-31 renal
# TK-10 renal = test system: TK-10 renal
# ACHN renal = test system: ACHN renal
# CAKI-1 renal = test system: CAKI-1 renal
# A498 renal = test system: A498 renal
# CCRF-CEM leukemia = test system: CCRF-CEM leukemia
# MOLT-4 leukemia = test system: MOLT-4 leukemia
SMILES,growth (HCT-15 colon),growth (HT29 colon),growth (SNB-75 CNS),growth (SNB-19 CNS),growth (U251 CNS),growth (PC-3 prostate),growth (SK-MEL-5 melanoma),growth (UACC-62 melanoma),growth (LOX IMVI melanoma),growth (SK-MEL-28 melanoma),growth (SK-MEL-2 melanoma),growth (EKVX NSCLC),growth (SN12C renal),growth (UO-31 renal),growth (TK-10 renal),growth (ACHN renal),growth (CAKI-1 renal),growth (A498 renal),growth (CCRF-CEM leukemia),growth (MOLT-4 leukemia)
CS(=O)(=O)c1ccc(-n2cc(/C=N/O)c(-c3ccccc3)n2)cc1,76.6%,97.4%,87.7%,71.2%,72.1%,71%,21.2%,66.6%,-79.5% (active),93.3%,92.3%,81.7%,89.5%,76%,92.5%,78.4%,73.8%,83.7%,33.8%,28.7%
CC[C@@H](CO)Nc1ccc2ncc(C#Cc3cncc(C(=O)Nc4ccc(CN5CCN(C)CC5)c(C(F)(F)F)c4)c3)n2n1,-33.4% (active),-51% (active),-83.5% (active),-20% (active),-87.8% (active),-21.1% (active),-96.4% (active),-34.5% (active),-95.3% (active),-43.4% (active),-93.2% (active),-9.99% (active),-55.4% (active),-85.9% (active),-53.5% (active),-91.4% (active),-82.8% (active),-98.8% (active),7.24% (active),3.44% (active)
C=C(C)[C@@H]1CC[C@]2(COC)CC[C@]3(C)[C@H](CC[C@@H]4[C@@]5(C)CCCNC(C)(C)[C@@H]5CC[C@]43C)[C@@H]12,2.81% (active),13.7%,76.3%,66.5%,22.2%,39.5%,48.1%,75.2%,-90.8% (active),-61.2% (active),84.6%,53.9%,73.6%,60.8%,79.6%,67%,19%,62.3%,-10.1% (active),-32.3% (active)
CCNC(=O)N1CCc2cc(OC)c(OCCc3ccc(OC)nc3)cc2C1c1ccc(C)cc1C (configuration not stated),6.9% (active),1.6% (active),45.8%,25.7%,11.1%,26.8%,-31.6% (active),25.6%,3.95% (active),41.5%,1.68% (active),39.3%,30.5%,28.5%,44.8%,25%,18.1%,-12.2% (active),27%,22.6%
O=C1CC(=O)N2CSCN(C(c3ccccc3)c3nc4ncncc4[nH]3)C2=N1 (configuration not stated),100%,106%,99.8%,93.8%,97.9%,98%,105%,97%,108%,117%,96.6%,94.3%,103%,79.6%,106%,99.8%,93.2%,85.8%,108%,112%
Cc1[nH]c(C(=O)Nc2ccccc2OCc2cccc(C(=O)N3CCC[C@@H](N)C3)c2)c(Cl)c1Cl,-78.6% (active),-71.9% (active),-96.3% (active),-84.4% (active),-83.9% (active),-88.9% (active),-97.7% (active),-90.8% (active),-90% (active),-84.6% (active),-74.1% (active),-93.4% (active),-79.4% (active),-89.5% (active),-90.2% (active),-96.4% (active),-92.8% (active),56.2%,-26.6% (active),-55.2% (active)
CCNC(=O)N1CCc2cc(OC)c(OCCc3ccc(OC)c(N)c3)cc2C1c1ccc(C)cc1C (configuration not stated),10.4%,3.09% (active),41.5%,30.1%,17.8%,29.1%,-7.76% (active),24.2%,6.47% (active),42.5%,4.33% (active),44%,22.6%,30.4%,56.1%,27.6%,22.9%,-5% (active),34.5%,29.3%
CC1(C)CC[C@]2(CN)CC[C@]3(C)C(=CC[C@@H]4[C@@]5(C)CCCNC(C)(C)[C@@H]5CC[C@]43C)[C@H]2C1,71.7%,40.7%,99.1%,101%,89.4%,87.6%,98.8%,105%,81.9%,103%,108%,96%,99.5%,89%,111%,109%,93.2%,98%,79.4%,82.8%
C=C(C)[C@@H]1CC[C@]2(COCCCNCCC#N)CC[C@]3(C)[C@H](CC[C@@H]4[C@@]5(C)CC[C@H](OCCCNCCC#N)C(C)(C)[C@@H]5CC[C@]43C)[C@@H]12,47%,49.9%,54.4%,83.5%,70.9%,42.5%,15%,69.1%,-1.84% (active),90.5%,93.7%,36.1%,52%,41.3%,74.9%,65.3%,34.8%,43.3%,,28.2%
COc1ccc2c(c1)Oc1nc(N)c(C#N)c(N)c1C2Sc1ccc(C)cc1 (configuration not stated),-82.5% (active),-26.8% (active),88.7%,7.65% (active),0.124% (active),-43.8% (active),-25.1% (active),9.86% (active),-98.4% (active),-25.9% (active),-36.4% (active),19.3%,0.951% (active),-81.6% (active),-23.4% (active),-96.9% (active),-7.52% (active),33.4%,-16.1% (active),-12.9% (active)
CN(Cc1ccccc1)S(=O)(=O)/N=C1\NC(=O)NC1=C(Cl)Cl,-69% (active),48%,107%,68.6%,18.8%,35.6%,95.7%,62.2%,-84.5% (active),11.2%,87.8%,86.2%,18.4%,93.3%,44.1%,-90.8% (active),86.8%,70.8%,-12.8% (active),10.3%
COc1cc(Nc2c(C#N)cnn3cc(-c4cnn(CC(C)(C)O)c4)cc23)ccc1Cl,29.9%,54.3%,55.5%,88.1%,67.2%,62.4%,65.3%,46%,31%,86%,61.1%,43.4%,23.5%,11.6%,23.3%,18%,9.46% (active),-24.4% (active),32.6%,36.7%
C#CCOc1ccc(/C=N\Nc2nc(-c3ccc(C)cc3)cs2)cc1OC,86.1%,88.2%,114%,95.2%,89.3%,69.6%,71.6%,74.7%,93.7%,89.9%,96.1%,65.3%,89.2%,78.3%,166%,103%,115%,81.2%,90.4%,79.5%
CC(=O)c1ccc(Nc2nc(SCC(C)C)nc(-c3ccccc3)c2C#N)cc1,95.3%,106%,93.3%,38.5%,32.4%,104%,99.7%,75.3%,86.9%,101%,76.7%,88.6%,95.9%,111%,98.4%,47.8%,69.6%,107%,102%,102%
Cc1nn(-c2ccccc2)c2ncnc(N/N=C/c3ccccc3)c12,85.4%,89.1%,82.9%,84.4%,85%,85.2%,92.2%,90.6%,105%,98.4%,104%,89.6%,81%,75.3%,113%,85.8%,102%,74.1%,88.3%,87.1%
CS(=O)(=O)Nc1cc(-c2ccc3ncc(C#N)c(Nc4cccc(Cl)c4F)c3c2)cnc1Cl,8.27% (active),2.88% (active),47.9%,5.43% (active),-8.19% (active),-16.3% (active),-89.9% (active),-32% (active),-62.2% (active),2.61% (active),-71.3% (active),-5.3% (active),16.1%,-16.1% (active),-31% (active),12.7%,-5.21% (active),-50.9% (active),2.5% (active),-11.1% (active)
CCOC(=O)c1c(N)c(C#N)cn1-c1cc(OC)c(OC)c(OC)c1,106%,107%,92.7%,101%,114%,105%,111%,101%,97.8%,108%,129%,96%,101%,88.8%,99.5%,101%,91.8%,93.7%,107%,102%
Cc1cc(C)n(C(=O)c2sc(=S)n(-c3ccccc3)c2N=Nc2c(N)n[nH]c2N)n1,108%,103%,109%,105%,104%,98.7%,103%,98.2%,101%,106%,110%,102%,105%,84.8%,122%,102%,98.9%,,95.5%,105%
COC[C@]12CCC(C)(C)C[C@H]1C1=CC[C@@H]3[C@@]4(C)CCCNC(C)(C)[C@@H]4CC[C@@]3(C)[C@]1(C)CC2,-86.5% (active),-28% (active),12%,-2.59% (active),-58.1% (active),0.7% (active),-98.1% (active),-74% (active),-94.6% (active),-79.4% (active),35.2%,-83.4% (active),29.9%,-50.2% (active),64.7%,-10.6% (active),-29.4% (active),37.1%,,-35% (active)
C[C@H]1c2[nH]c3ccccc3c2C[C@H]2C(=O)N(CCCCCCC(=O)NO)CC(=O)N21,99.3%,86.8%,82.1%,84.8%,85.2%,77.7%,83%,69.6%,-8.74% (active),78.9%,76.3%,85.3%,88.5%,83.3%,90.3%,90.1%,87.8%,,36.9%,52.3%
COc1ccc(-c2nc3cccc(O)c3c(=O)n2Cc2ccccc2)cc1COc1ccc(NC(C)=O)cc1,12.5% [3 µM],55.9% [3 µM],44.8% [3 µM],42% [3 µM],30% [3 µM],36.5% [3 µM],29.4% [3 µM],37.3% [3 µM],2.67% [3 µM] (active),55.4% [3 µM],86.8% [3 µM],79.5% [3 µM],62.3% [3 µM],74.2% [3 µM],69.4% [3 µM],36.2% [3 µM],57% [3 µM],,41.6% [3 µM],15.4% [3 µM]
COc1ccccc1C(=O)Nc1cccc2c1C(=O)C(=O)C=C2,93.6%,62.5%,70%,106%,107%,89.8%,93.2%,105%,63.1%,108%,109%,72.2%,90.9%,59.2%,116%,101%,76.4%,,,36.8%
NC(N)=Nc1ccc(Oc2cccc(Nc3cccc(C(F)(F)F)c3)c2)cn1,-64.9% (active),14.6%,33.5%,1.17% (active),-62.7% (active),-74.8% (active),31.4%,-16.2% (active),-90.3% (active),31.5%,64.8%,2.37% (active),-13.7% (active),42.8%,70%,37.8%,27.2%,,-9.05% (active),0.007% (active)
Nc1nc(N)c2c(n1)NC(c1ccc(Cl)cc1)CC(c1ccc(Nc3nc(NCCO)nc(N4CCOCC4)n3)cc1)=N2 (configuration not stated),53.7%,57.2%,72.5%,87.4%,59.5%,64%,67.4%,89.9%,61.2%,83.5%,88.2%,89.8%,82.1%,84.4%,103%,93.7%,97.2%,,48.2%,
NC(=O)c1c(NC(=O)c2ccc(F)cc2F)sc2c1CCC(=O)C2,11.8%,59.8%,66.8%,59.3%,32.4%,16.3%,64.6%,22.6%,22.6%,37%,102%,73.6%,72.9%,29.3%,61.9%,7.96% (active),33.9%,,18.3%,40.6%
Cc1cc(S(=O)(=O)N(C)C)cc(NCC(=O)NC(=O)NCC(C)C)c1C,110%,114%,45%,105%,108%,101%,96.5%,91.8%,96.4%,102%,105%,63.1%,87.9%,57.1%,68.2%,94.4%,64.3%,51.7%,,96.1%
CCNC(=O)N1CCc2cc(OC)c(OCCc3ccc(OC)cc3)cc2C1c1ccc([N+](=O)[O-])cc1C (configuration not stated),7.24% (active),4.69% (active),21%,28.4%,16.4%,23.4%,0.509% (active),30.4%,7.24% (active),47.8%,22.3%,42.2%,44%,29.3%,54.8%,30.4%,27.2%,,33.4%,26.1%
